Holding throughout (parameters): scale not given: direction of the effect not stated beside the values
Test [1] has as its target Protein translocase subunit SecA (Escherichia coli (strain K12)) (UniProt P10408). The experiment in a line: Assay to Identify E. coli SecA ATPase Inhibitors. In kind it is functional. The following applies: 30 µM.
Test [2] addresses T1, Ubiquitin-activating enzyme e1, putative (Leishmania donovani (strain BPK282A1)) (UniProt E9BSI1).
T1 sequence (whole entry): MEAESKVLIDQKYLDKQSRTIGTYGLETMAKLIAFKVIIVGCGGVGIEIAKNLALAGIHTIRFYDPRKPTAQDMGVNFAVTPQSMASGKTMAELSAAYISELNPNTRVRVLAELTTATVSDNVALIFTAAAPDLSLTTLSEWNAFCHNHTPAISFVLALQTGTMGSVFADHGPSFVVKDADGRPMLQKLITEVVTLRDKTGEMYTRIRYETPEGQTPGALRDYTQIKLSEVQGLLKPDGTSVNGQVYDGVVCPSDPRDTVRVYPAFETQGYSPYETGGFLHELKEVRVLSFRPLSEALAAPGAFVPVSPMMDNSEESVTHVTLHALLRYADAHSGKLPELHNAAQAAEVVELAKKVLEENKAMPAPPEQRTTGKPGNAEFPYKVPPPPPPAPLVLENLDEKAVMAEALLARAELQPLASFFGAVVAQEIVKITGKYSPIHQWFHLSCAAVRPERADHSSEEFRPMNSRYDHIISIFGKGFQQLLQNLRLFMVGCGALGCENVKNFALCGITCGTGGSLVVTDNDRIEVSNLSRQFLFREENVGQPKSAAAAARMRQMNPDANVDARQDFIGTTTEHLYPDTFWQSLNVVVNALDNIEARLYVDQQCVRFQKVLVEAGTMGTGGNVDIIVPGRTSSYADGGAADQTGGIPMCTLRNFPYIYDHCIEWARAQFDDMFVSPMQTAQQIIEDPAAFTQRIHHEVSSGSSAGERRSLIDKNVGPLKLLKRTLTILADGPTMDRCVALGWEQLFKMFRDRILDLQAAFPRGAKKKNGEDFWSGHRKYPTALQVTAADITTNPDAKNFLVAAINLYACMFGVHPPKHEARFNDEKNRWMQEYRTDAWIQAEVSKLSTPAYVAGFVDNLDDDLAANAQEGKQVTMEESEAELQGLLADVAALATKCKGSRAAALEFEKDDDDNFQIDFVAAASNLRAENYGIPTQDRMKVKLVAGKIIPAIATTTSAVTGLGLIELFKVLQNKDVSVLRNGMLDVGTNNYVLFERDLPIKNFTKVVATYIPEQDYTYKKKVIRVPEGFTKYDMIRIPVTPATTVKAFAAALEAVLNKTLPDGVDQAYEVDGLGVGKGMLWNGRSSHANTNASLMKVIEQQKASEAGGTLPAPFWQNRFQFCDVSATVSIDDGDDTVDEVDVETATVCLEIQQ
Nature of the test: Leishmania donovani Ubiquitin Activating Enzyme (LdE1). In kind it is functional. Conditions: 30 µM.

Test [3] has as its target AMP-activated protein kinase, AMPK (Homo sapiens) (UniProt P54646+O43741+P54619+Q9UGJ0+Q9Y478+Q13131+Q9UGI9). The experiment in a line: AMP-dependent Kinase enzyme assay. An in vitro enzyme assay that detects ADP turnover that is directly proportional to AMPK activity. This uses naive AMPK that is activated during the assay with MK-8722. In kind it is functional. The following applies: 30 µM.

The target of test [4] is Sialic acid-binding Ig-like lectin 9 (Homo sapiens) (UniProt Q9Y336). The experiment in a line: Hs-Siglec9 ALPHAscreen SOP 20170721. Conditions: 10 µM.
Sequence of Sialic acid-binding Ig-like lectin 9 (Homo sapiens) (Q9Y336 whole entry): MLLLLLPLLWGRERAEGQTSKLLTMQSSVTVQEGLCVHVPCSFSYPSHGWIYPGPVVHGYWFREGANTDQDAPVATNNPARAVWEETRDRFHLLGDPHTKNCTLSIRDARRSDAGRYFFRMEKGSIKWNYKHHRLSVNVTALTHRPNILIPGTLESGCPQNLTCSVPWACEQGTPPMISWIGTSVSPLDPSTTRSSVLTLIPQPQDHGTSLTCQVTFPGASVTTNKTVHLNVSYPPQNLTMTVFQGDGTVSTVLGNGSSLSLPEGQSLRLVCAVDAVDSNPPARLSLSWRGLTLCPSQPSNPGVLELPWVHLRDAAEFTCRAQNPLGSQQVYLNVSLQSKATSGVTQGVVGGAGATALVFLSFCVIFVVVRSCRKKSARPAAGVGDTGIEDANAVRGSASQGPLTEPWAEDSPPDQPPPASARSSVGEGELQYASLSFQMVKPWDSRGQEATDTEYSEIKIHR
The subject of another test is Trypanosoma cruzi. Nature of the test: Trypanosoma cruzi phosphomannomutase and mannose-1-phosphate guanylyltransferase assay. In kind it is functional. The following applies: 10 µM.
The target in test [5] is T2, Arginase-2, mitochondrial (Homo sapiens) (UniProt P78540).
T2 sequence (whole entry): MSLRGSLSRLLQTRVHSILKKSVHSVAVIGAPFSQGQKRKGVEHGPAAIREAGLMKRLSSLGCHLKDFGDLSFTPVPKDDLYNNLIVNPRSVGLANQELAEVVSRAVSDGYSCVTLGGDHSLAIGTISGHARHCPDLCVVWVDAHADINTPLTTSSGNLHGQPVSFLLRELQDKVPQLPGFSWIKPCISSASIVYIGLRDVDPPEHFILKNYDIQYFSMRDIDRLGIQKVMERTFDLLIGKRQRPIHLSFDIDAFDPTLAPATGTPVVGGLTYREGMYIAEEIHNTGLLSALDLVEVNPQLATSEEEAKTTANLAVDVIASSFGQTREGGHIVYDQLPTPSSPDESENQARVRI
Nature of the test: in vitro enzyme assay to detect the production of urea directly proportional to the activity of Arginase II. Note: in the data most compounds retested in dose-response had high values. Conditions: 33.3 µM. In kind it is functional.

Test [6] deals with T3, Proteasome subunit beta (Trypanosoma cruzi) (UniProt O96673).
T3 sequence (whole entry): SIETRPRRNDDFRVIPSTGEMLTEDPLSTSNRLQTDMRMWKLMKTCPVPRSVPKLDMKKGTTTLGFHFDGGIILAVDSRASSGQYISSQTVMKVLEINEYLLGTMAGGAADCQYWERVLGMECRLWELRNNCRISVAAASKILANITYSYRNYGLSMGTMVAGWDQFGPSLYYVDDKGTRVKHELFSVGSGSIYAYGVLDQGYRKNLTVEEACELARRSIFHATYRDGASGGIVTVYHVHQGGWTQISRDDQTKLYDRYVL
The experiment in a line: Trypanosoma cruzi proteasome chymotrypsin-like activity (TcProtChymo) assay. Note: in the data most compounds retested in dose-response had high values. The following applies: 9.37 µM. In kind it is functional.

For a further test, the species on record is Homo sapiens. Nature of the test: To identify inhibition of the IFN signalling (Jak-Stat) pathway via expression of an eGFP reporter gene under the control of an IFN-stimulated response element (ISRE) containing MxA promoter. In kind it is functional. The following applies: 30 µM.
The target of test [7] is T4, Tyrosyl-tRNA synthetase, putative (Trypanosoma cruzi (strain CL Brener)) (UniProt Q4DSP6).
T4 sequence (whole entry): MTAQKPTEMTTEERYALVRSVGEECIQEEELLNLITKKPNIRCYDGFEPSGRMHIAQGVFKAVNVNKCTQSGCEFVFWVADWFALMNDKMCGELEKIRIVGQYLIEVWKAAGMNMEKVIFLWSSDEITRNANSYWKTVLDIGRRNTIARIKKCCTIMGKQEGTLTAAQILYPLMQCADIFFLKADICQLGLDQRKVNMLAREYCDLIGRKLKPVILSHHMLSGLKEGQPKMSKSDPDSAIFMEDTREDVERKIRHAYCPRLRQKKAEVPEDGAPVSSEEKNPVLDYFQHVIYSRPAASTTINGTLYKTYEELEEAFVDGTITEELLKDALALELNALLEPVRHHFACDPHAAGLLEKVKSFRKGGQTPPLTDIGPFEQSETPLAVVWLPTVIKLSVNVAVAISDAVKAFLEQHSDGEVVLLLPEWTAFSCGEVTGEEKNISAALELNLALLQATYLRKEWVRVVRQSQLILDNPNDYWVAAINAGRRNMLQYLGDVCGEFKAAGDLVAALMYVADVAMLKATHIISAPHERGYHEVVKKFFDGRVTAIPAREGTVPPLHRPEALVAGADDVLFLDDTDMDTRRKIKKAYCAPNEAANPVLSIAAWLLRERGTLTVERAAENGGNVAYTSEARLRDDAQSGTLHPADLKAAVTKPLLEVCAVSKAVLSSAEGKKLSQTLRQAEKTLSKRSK
Nature of the test: Trypanosoma cruzi tyrosyl tRNA synthetase (TcYRS) _High Tyrosine SOP. Note: in the data most compounds retested in dose-response had high values. In kind it is functional. The following applies: 30 µM.

In test [8] the target is T4, Tyrosyl-tRNA synthetase, putative (Trypanosoma cruzi (strain CL Brener)). Nature of the test: Trypanosoma cruzi tyrosyl tRNA synthetase (TcYRS) SOP. In kind it is functional. Conditions: 30 µM.
The target in test [9] is Chromo domain-containing protein 1 (Saccharomyces cerevisiae (strain ATCC 204508 / S288c) (Baker's yeast)) (UniProt P32657). The experiment in a line: ScCHD-1 Enzyme Inhibition Assay. Note: in the data most compounds retested in dose-response had high values. In kind it is functional. The following applies: 30 µM.
Sequence of Chromo domain-containing protein 1 (Saccharomyces cerevisiae (strain ATCC 204508 / S288c) (Baker's yeast)) (P32657 whole entry, the tested form may be a part): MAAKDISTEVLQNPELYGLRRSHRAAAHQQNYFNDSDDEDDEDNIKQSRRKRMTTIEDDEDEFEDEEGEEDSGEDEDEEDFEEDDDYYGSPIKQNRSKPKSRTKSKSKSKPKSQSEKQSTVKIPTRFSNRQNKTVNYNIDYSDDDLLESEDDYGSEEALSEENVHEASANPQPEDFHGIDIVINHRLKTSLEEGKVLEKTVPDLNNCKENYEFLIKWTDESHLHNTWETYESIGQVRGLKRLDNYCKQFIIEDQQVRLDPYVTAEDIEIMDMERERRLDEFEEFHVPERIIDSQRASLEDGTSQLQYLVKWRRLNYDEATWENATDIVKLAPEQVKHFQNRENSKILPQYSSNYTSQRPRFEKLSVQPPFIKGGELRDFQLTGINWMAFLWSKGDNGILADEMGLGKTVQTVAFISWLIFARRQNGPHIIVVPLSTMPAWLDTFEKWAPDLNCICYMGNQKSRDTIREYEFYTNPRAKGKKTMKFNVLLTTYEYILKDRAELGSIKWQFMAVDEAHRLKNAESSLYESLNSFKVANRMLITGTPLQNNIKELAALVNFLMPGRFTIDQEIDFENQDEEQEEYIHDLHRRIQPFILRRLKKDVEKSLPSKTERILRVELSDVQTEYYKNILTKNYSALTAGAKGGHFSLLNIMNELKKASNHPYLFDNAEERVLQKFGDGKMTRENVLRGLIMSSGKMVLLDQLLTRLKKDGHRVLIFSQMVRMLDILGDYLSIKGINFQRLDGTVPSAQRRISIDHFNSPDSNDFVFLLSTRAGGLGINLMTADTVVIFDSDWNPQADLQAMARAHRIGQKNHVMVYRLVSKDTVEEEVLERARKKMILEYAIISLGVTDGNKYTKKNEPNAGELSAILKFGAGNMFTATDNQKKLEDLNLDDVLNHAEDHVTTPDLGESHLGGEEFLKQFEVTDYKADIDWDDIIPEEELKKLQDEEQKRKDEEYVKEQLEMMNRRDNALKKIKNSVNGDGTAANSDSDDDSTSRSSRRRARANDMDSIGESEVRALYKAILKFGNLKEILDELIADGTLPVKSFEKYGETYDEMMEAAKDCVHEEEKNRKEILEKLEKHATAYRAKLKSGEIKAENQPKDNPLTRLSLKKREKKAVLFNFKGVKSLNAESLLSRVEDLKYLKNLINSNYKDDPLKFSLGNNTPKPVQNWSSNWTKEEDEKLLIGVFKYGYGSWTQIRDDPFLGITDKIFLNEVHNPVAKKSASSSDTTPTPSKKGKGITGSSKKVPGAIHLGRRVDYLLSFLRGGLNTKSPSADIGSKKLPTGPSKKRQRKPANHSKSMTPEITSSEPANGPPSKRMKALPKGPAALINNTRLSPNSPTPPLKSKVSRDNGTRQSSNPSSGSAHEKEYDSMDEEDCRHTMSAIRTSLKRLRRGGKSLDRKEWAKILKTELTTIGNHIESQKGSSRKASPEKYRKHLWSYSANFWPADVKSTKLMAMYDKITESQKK

For some of these results: Results with a measured potency or affinity are listed apart.

Sequence of Protein translocase subunit SecA (Escherichia coli (strain K12)) (P10408 whole entry): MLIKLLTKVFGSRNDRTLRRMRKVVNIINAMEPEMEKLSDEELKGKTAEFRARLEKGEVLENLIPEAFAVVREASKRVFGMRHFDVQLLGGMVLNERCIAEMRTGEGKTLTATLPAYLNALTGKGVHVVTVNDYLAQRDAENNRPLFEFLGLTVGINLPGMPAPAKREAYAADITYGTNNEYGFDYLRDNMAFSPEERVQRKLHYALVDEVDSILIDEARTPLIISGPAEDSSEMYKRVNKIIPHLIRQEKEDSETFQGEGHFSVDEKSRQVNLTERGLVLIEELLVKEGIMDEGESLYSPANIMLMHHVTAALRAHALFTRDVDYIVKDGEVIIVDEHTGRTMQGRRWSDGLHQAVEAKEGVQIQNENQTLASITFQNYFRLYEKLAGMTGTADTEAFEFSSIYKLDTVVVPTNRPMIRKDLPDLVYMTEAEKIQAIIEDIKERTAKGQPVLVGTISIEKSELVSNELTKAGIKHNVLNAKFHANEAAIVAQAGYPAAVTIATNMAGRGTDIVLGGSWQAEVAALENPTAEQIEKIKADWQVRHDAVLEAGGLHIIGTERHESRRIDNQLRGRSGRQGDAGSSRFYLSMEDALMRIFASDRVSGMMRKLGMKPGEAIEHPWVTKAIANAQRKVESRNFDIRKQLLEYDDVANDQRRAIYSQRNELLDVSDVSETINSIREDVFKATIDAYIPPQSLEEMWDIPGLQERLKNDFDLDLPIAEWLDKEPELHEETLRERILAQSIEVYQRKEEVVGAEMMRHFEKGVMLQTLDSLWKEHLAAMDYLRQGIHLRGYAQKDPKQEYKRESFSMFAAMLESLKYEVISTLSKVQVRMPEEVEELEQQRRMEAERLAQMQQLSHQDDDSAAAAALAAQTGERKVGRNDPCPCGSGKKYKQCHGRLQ

As to `O=C(Cc1ccccn1)N1CCc2nc(-c3cnccn3)nc(O)c2C1`, the Percent Effect is -2.77% in test [1]; 12.2% in test [2]; 8.84% in test [3]; -3.28% in [4]; 0.593% in the test with Trypanosoma cruzi; 3.48% in test [5]. For the same compound, the Percent Effect is 12.6% in [6]; 9.22% in the test filed under Homo sapiens; 4.3% in test [7]; 9.09% in [8]; -9.74% in test [9].

Take `Cc1cccc(CN2C(=O)CO[C@@H]3CN(Cc4nccn4C)C[C@H]32)c1`: the Percent Effect in test [1] was 0.226%; in [2] it was 10.8%; in [3], -0.86%; in test [4] it was -6.69%; in the test on Trypanosoma cruzi, 3.91%; in test [5], 25.8%. Besides, the Percent Effect in test [6] is 20.5%; in the test filed under Homo sapiens it was 12.6%; in test [7] it was 9.9%; in test [8], 18.3%; in [9], -3.16%.

Regarding `COCC(c1cccc(C(F)(F)F)c1)N(C)C(=O)c1cc(C)no1` (stereo unspecified), the Percent Effect in [1] is -0.889%; in test [2] it was 13.2%; in [3] it was 1.05%; in [4], -2.93%; with Trypanosoma cruzi, 0.564%; in test [5] it was 4.98%. Further, the Percent Effect in [6] was 6.68%; in the test filed under Homo sapiens, 10.2%; in [7] it was 1.47%; in test [8] it was 19.5%; in test [9], -12.2%.

As for `CC(C)c1nn(C)c(N(C)C)c1CNCc1cccc(CN(C)C)c1`, the Percent Effect is -1.46% in test [1]; 18.4% in test [2]; -8.3% in test [3]; 3.17% in [4]; -7.94% with Trypanosoma cruzi; 3.6% in test [5]. For the same compound, the Percent Effect was 3.81% in [6]; 2.21% in the test filed under Homo sapiens; 8.37% in [7]; 18.5% in [8]; -4.8% in [9].

Take `CCc1nc(CCNC(=O)C2CCOC2)sc1C` (stereo unspecified): the Percent Effect in test [1] was -4.95%; in [2] it was 8.11%; in test [3], -4.04%; in test [4], 10.6%; with Trypanosoma cruzi, 1.76%; in test [5], 3.75%. Besides, the Percent Effect is 5.5% in [6]; 9.42% in the test listed under Homo sapiens; 6.93% in test [7]; 8.54% in [8]; -0.947% in test [9].

For the compound `Cc1csc([C@@H]2C[C@@H]3CCN(Cc4cnn(C)c4)C[C@H]3O2)n1`, the Percent Effect in test [1] is -5.44%; in test [2], 2.6%; in test [3] it was -0.433%; in test [4], 1.83%; in the test on Trypanosoma cruzi it was -0.0983%; in test [5], -5.52%. In addition, the Percent Effect in test [6] is 3.33%; in the test filed under Homo sapiens, -23.4%; in test [7], 1.07%; in test [8], 1.24%; in [9] it was -4%.

Regarding `Cc1cc(CNc2ccc(C(=O)N3CCCC(C)C3)cc2C)no1` (stereo unspecified), the Percent Effect was -4.07% in test [1]; 10.4% in test [2]; 0.477% in test [3]; -5.45% in test [4]; -6.18% in the test with Trypanosoma cruzi; -1.42% in test [5]. Moreover, the Percent Effect in [6] is 3.72%; in the test filed under Homo sapiens, 37.9%; in test [7], 5.83%; in test [8], 14.6%; in test [9], -5.48%.

With `COc1ccc(OCCNCCn2cccn2)cc1`, the Percent Effect was 1.21% in [1]; 1.27% in [2]; -2.53% in test [3]; 10.8% in test [4]; -1.95% in the test with Trypanosoma cruzi; 7.1% in [5]. The Percent Effect in test [6] is 6.69%; in the test filed under Homo sapiens, 6.41%; in test [7] it was -1.04%; in test [8], 2.53%; in test [9], -1.82%.

As to `CCc1nccn1C1CCCN(C(=O)c2cnn3ccc(C)nc23)C1` (stereo unspecified), the Percent Effect is -3.42% in [1]; -2.7% in [2]; -5.57% in test [3]; 1.51% in test [4]; -0.283% in the test with Trypanosoma cruzi; -2% in test [5]. For the same compound, the Percent Effect was 4.5% in test [6]; 4.32% in the test listed under Homo sapiens; 5.42% in test [7]; -6.17% in [8]; -7.37% in [9].

Take `CCNc1cc2c(nn1)CCN(C(=O)Cc1c(C)noc1C)C2`: the Percent Effect in test [1] is -9.15%; in test [2], 7.89%; in test [3] it was 9.72%; in test [4] it was 1.08%; in the test with Trypanosoma cruzi it was -5.51%; in test [5] it was 0.719%. In addition, the Percent Effect was 3.47% in test [6]; 6.32% in the test listed under Homo sapiens; 0.493% in [7]; 1.24% in test [8]; 3.07% in [9].

With `Cc1ccc(CC(=O)N2Cc3nccn3CC(Cn3cccn3)C2)cc1` (stereo unspecified), the Percent Effect in test [1] is 0.712%; in test [2], 8.22%; in [3] it was -7.73%; in test [4], 14.5%; in the test on Trypanosoma cruzi, 3.77%; in test [5], 2.79%. The Percent Effect in test [6] was 11.2%; in the test listed under Homo sapiens it was 17.3%; in [7], 4.17%; in [8], 16.1%; in [9], -6.87%.
